Source: PubChem BioAssay (several laboratories)
HSF1 activator: increases HSF-1 driven luciferase reporter signal; 300,000 compounds, 1.7% hits; activation, % at 9 µM; NIH3T3-HGL HSF-1 luciferase reporter, MG132, 8 h; 100% = twice DMSO control signal; AID 504408;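 active = mean replicate activation of at least 50% with a set share of replicates each reaching 50%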
HSP90 inh: HSP90 refolding inhibition in rabbit reticulocyte lysate; inhibition, % at 5.6 µM; 290,000 compounds, 0.91% hits; luciferase refolding luminescence, 3 h;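 active = inhibition above the screen-wide mean plus 3 SD, computed separately per campaign, cut at about 16% in these data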;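 note: inhibitors lower the luminescence because luciferase stays unfolded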
TWEAK Fn14 block: blocks TWEAK-Fn14 interaction in a reporter cell assay; TWEAK-stimulated Fn14 reporter cells, luciferase luminescence, 8 h; 360,000 compounds, 2% hits; inhibition, % at 10 µM; in the data active = inhibition above about 50%
LMP1 NFkB inh: reduces LMP1-driven NF-kappaB luciferase signal | 350,000 compounds, 0.69% hits | inhibition, % at 12.5 µM | LMP1-induced NF-kappaB luciferase reporter cells, luminescence | AID 504558; in the data active = inhibition above about 41%
TROY signal inh: blocks TROY-dependent signaling in reporter cells. Q293 LMP1-TROYcd NF-kB luciferase reporter, 4 h. inhibition, % at 10 µM. 360,000 compounds, 0.98% hits;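 active = compounds whose plate-normalised and pattern-corrected inhibition of the luciferase reporter signal at the single screening dose is 50% or more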
HSF1 inh: HSF1 inhibition | NIH3T3-HGL HSE-luciferase, MG132-induced, luminescence 8 h; active compounds read low | activity change, negative = inhibition, % at 7.5 µM (by protocol) | 300,000 compounds, 0.77% hits;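 active = more than half of replicate wells show activity change below -50%, luminescence cut by over half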;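 note: luciferase reports HSF-1 transcriptional activity via heat shock element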
Large screens that a line does not name were inactive. Only some compounds are listed: those with a hit (about 4.7% of all), similar ones and a draw of the others.

O=C(N=c1nc2ccccn2s1)c1ccccc1	TWEAK Fn14 block 94.9, TROY signal inh 58.8 (no result: HSP90 inh)
COc1ccccc1C(=O)NC(=S)Nc1ccc(Cc2ccncc2)cc1	TROY signal inh 62
CC(C)(C)c1ccc(COC(=O)Nc2ccc(F)cc2)cc1	none
CC(C)Cc1ccc(/C=C/C(=O)N2CCCCC2)cc1	HSF1 activator 58
Cc1ccccc1-c1csc(C(O)c2cccnc2)n1 (stereo not given)	none (no result: HSF1 activator, HSP90 inh, LMP1 NFkB inh, HSF1 inh)
COC(=O)c1nc(-c2ccc(C)cc2)[nH]c1C(C)(C)C	none (no result: HSF1 activator, HSP90 inh, LMP1 NFkB inh, HSF1 inh)
C=CCNC(=O)COc1ccccc1C#N	none
CC(=O)c1ccc(NC(=O)CCCN2C(=O)/C(=C/C(C)=C/c3ccccc3)SC2=S)cc1	HSF1 activator 70
Cc1cccc(C)c1NC(=O)CSC(=O)c1sc2ccccc2c1Cl	TROY signal inh 59
Cc1cccc(S(=O)(=O)Nc2nc3ccccc3nc2Nc2ccc3c(c2)OCO3)c1	TROY signal inh 64
COc1cc(F)ccc1-c1csc(C(NC(C)=O)c2cccc(F)c2)n1 (stereo not given)	none (no result: HSF1 activator, HSP90 inh, LMP1 NFkB inh, HSF1 inh)
Cc1[nH]c(=O)[nH]c(=O)c1NC(=O)CSc1ncccc1-c1nc2ccccc2[nH]1	TROY signal inh 54
O=C(NCCC1=CCCCC1)c1ccc(F)cc1	HSP90 inh 38, TWEAK Fn14 block 54
CC(=O)c1ccc(OCC(=O)NC(=O)NC2CCCC2)cc1	none (no result: HSF1 activator, HSP90 inh, HSF1 inh)
CCOC(=O)CN1C(=O)S/C(=C\c2ccc(-c3cccc(C(=O)O)c3C)o2)C1=O	none (no result: HSP90 inh, LMP1 NFkB inh)
COc1ccccc1CNc1nc(Nc2ccccc2-n2cccn2)c2sccc2n1	none (no result: HSF1 activator, HSP90 inh, LMP1 NFkB inh, HSF1 inh)
O=C(Nc1ccc(CN2CCOCC2)cc1)c1ccc(-c2cccc(Cl)c2)o1	TWEAK Fn14 block 57
Cc1ccccc1C1=C/C(=C(\SS/C(C(=O)c2ccc(OCC(=O)O)c(Cl)c2Cl)=C2\C=C(c3ccccc3C)SS2)C(=O)c2ccc(OCC(=O)O)c(Cl)c2Cl)SS1	TWEAK Fn14 block 57 (no result: HSF1 activator, HSP90 inh, HSF1 inh)
COc1ccc(CC(=O)Nc2cccc3c2CCCC3)cc1	TWEAK Fn14 block 104
CC(=O)c1cccc(NC(=O)Nc2ccc(C(=O)N3CCOCC3)cc2)c1	LMP1 NFkB inh 49
O=[N+]([O-])c1ccccc1N/N=C\c1ccccc1F	HSF1 activator 65
O=C(Nc1ccc(Cl)c(Cl)c1)c1ccc(Cn2cc(Cl)cn2)cc1	HSF1 activator 72
Cc1nc(Nc2nc(CSc3nc4ccccc4[nH]3)cc(=O)[nH]2)nc2ccccc12	TWEAK Fn14 block 92
Cc1ccccc1N=Nc1c(O)[nH]c2ccccc12	none (no result: HSP90 inh, LMP1 NFkB inh)
CC(=O)NCCNc1nc2cc(-c3ccccc3CO)sc2c(=O)n1C	none (no result: HSF1 activator, HSP90 inh, LMP1 NFkB inh, HSF1 inh)
CCCN1CCC(C)(C(=O)Nc2cccc(OC(C)C)c2)C1 (stereo not given)	none (no result: HSF1 activator, HSP90 inh, LMP1 NFkB inh, HSF1 inh)
O=C(/C=C/c1ccccc1)/C=C/c1ccccc1	TWEAK Fn14 block 90
Cc1ccc(Cl)cc1N1CCN(C(=O)c2ccc(CS(=O)Cc3ccc(Cl)cc3)o2)CC1 (stereo not given)	TROY signal inh 54
O=C(CSc1nnc(-c2ccncc2)o1)Nc1cc(F)ccc1F	none (no result: HSF1 activator, HSP90 inh, HSF1 inh)
O=[N+]([O-])c1ccc(/C=N\NS(=O)(=O)c2ccc(F)cc2)o1	TWEAK Fn14 block 84.4
Cc1ccn2cc(C(=O)Nc3ccccc3N3CCOCC3)nc2c1	none
Cc1ccc(CS(=O)Cc2ccc(C(=O)N3CCN(c4cccc(C)c4C)CC3)o2)cc1 (stereo not given)	TROY signal inh 57 (no result: HSF1 activator, HSP90 inh, HSF1 inh)
Cc1cc(C(=O)COc2ccc(Br)cc2F)c(C)n1CC1CCCO1 (stereo not given)	none (no result: HSF1 activator, HSP90 inh, HSF1 inh)
N#Cc1cnc(=S)n(-c2cc(C(F)(F)F)cc(C(F)(F)F)c2)c1N	none (no result: HSF1 activator, HSP90 inh, HSF1 inh)
CC(O)(c1cccc(F)c1)c1nc(-c2ccc3ccccc3c2)cs1 (stereo not given)	none (no result: HSF1 activator, HSP90 inh, LMP1 NFkB inh, HSF1 inh)
CSc1ncc(C(=O)Nc2cccnc2)c(C(F)(F)F)n1	HSF1 inh -79
Cc1ccc(CC2CC(=O)N(Cc3ccco3)C2=O)cc1 (stereo not given)	HSF1 activator 72.7
O=C(OCc1ccc(COC(=O)c2ccc(O)cc2)cc1)c1ccc(O)cc1	TROY signal inh 61
CN(N=Nc1nc[nH]c1C(N)=O)C1CCCCC1	none (no result: HSF1 activator, HSP90 inh, LMP1 NFkB inh, HSF1 inh)
COc1ccc(C(=O)N/N=C/c2ccc(OC(=O)c3ccccc3)cc2)cc1	none
Cc1ccc(SCC(=O)Nc2ccc(-c3nnc(-c4ccco4)o3)cc2)cc1	HSF1 activator 78
